Assay outcomes from PubChem.
These entries were drawn from the full list.
aSyn UTR act: Activators via SNCA 5'UTR binding, MLPCN; AID 1814; 300,000 tested, 7.1% active; activity score, % (tested at 7.5 µM), hits read low; alpha-synuclein 5'UTR reporter, activators screen; in the data active means activity score below about -60%
Numbers without * were called inactive.

COC(=O)Cc1c(OC)ccn(CCc2c[nH]c3ccccc23)c1=O was read as aSyn UTR act -149.3*.
Screening O=C(Nc1ccccc1O)c1ccc(C(=O)c2ccccc2)o1 returned aSyn UTR act -95.8*.
Screening C=CCn1cccc(C(=O)Nc2ccc(C)c(C)c2)c1=O returned aSyn UTR act -124.3*.
Cc1ccc(C(=O)Nc2nccc(-c3cccs3)n2)cc1 was read as aSyn UTR act -66.1*.
Screening O=C(c1cc(COc2ccc(F)cc2Cl)on1)N1CCCCCC1 returned aSyn UTR act -116.4*.
O=C(CC12CC3CC(CC(C3)C1)C2)NC(=S)NCc1ccccc1 was read as aSyn UTR act 52.3.
Screening COc1ccc(-n2ncc3c(NCc4ccco4)ncnc32)cc1 returned aSyn UTR act -162.2*.
`COc1ccc(/C(C)=N/Nc2nncc3ccccc23)cc1` gave aSyn UTR act -113.2*.
For CC(=O)c1ccc(NC(=O)Oc2ccccc2)cc1 the results were aSyn UTR act -62.5*.
COc1ccc(-c2nnc(SCC(=O)Nc3ccccc3OC)o2)cc1 was read as aSyn UTR act -145.3*.
Screening Nc1nc(N)c2sc3nc4c(cc3c2n1)CCC4 returned aSyn UTR act -107.2*.
COc1nc(NCCO)nc(Nc2ccccc2F)n1 was read as aSyn UTR act -96.9*.
For O=C(Nc1ccccc1)Nc1ccc(Oc2cccnc2)nc1 the results were aSyn UTR act -105.5*.
Screening c1ccc(CCNc2nc(-c3ccccn3)cs2)cc1 returned aSyn UTR act -157.7*.
`CCC1CCCCN1C(=O)CSc1nnc(-c2ccc(Cl)s2)o1` (stereo not given) gave aSyn UTR act -62.5*.
Screening COc1cc2c(cc1OC)CN(c1ccc(F)cc1[N+](=O)[O-])CC2 returned aSyn UTR act -79.0*.
`N/C(Cc1cccs1)=N\OC(=O)COc1ccc(Cl)cc1Cl` gave aSyn UTR act -154.2*.
`CC(=O)c1cccc(Nc2nc(-c3cccnc3)cs2)c1` gave aSyn UTR act -229.8*.
Cc1ccc2nc(SCC(=O)c3ccccc3)nc(=O)n2c1 was read as aSyn UTR act -111.8*.
For CC(=O)N=C1SC2CS(=O)(=O)CC2N1c1ccc(-c2nc3ccc(C)cc3s2)cc1 (stereo not given) the results were aSyn UTR act -164.1*.
Cc1cc(C(c2nnnn2Cc2ccccc2)N2CCOCC2)c(C)n1-c1ccc2c(c1)OCO2 (stereo not given) was read as aSyn UTR act -314.9*.
For Cc1ccc(NC(=S)NNC(=O)c2ccco2)cc1 the results were aSyn UTR act -74.3*.
Cc1ccc2nc(-c3ccc(NC(=O)CSc4ccccc4)cc3)[nH]c2c1 was read as aSyn UTR act -97.7*.
For CN(Cc1cccs1)C(=O)Cc1csc(-c2ccccc2)n1 the results were aSyn UTR act -115.8*.
COc1cc(/C=N/NC(=O)c2ccncc2)ccc1OCc1cnc(Cl)s1 was read as aSyn UTR act -152.9*.
CCc1sc(C(=O)Nc2nccs2)cc1C was read as aSyn UTR act -122.6*.
For COc1ccccc1NS(=O)(=O)c1ccc(-c2cc(C)no2)s1 the results were aSyn UTR act -101.8*.
Screening CCn1c(=O)oc2cc(NC(=O)CCl)ccc21 returned aSyn UTR act -104.0*.
For Nc1ccc(-n2cc(-c3ccccc3)[nH]c2=S)cc1 the results were aSyn UTR act -85.6*.
For CN(c1cnn(-c2ccccc2)c(=O)c1Cl)n1cccc1 the results were aSyn UTR act -83.0*.
For CCn1cc(Cl)c(C(=O)Nc2ccc(OC)c(OC)c2)n1 the results were aSyn UTR act -65.8*.
`COc1cccc2sc(/N=C/N(C)C)nc12` gave aSyn UTR act -81.4*.
`CCOC(=O)c1cn(CC)c2c(ccc3ccccc32)c1=O` gave aSyn UTR act -89.7*.
`CN(/N=C/c1cc(Br)cc(Br)c1O)c1cccc(C(F)(F)F)n1` gave aSyn UTR act 70.2.
Screening Cc1cc(C(=O)NC2CCCc3c2cnn3-c2cccc(C)c2C)no1 (stereo not given) returned aSyn UTR act -117.7*.
For CCN=c1scc(C)n1/N=C/c1ccsc1 the results were aSyn UTR act -226.0*.
For COc1cc(OC)cc(-c2nc(-c3ccc(Br)cc3)no2)c1 the results were aSyn UTR act -164.0*.
COc1cc(CNC(=O)C2CC2)ccc1OCc1ccccc1 was read as aSyn UTR act -96.8*.
CN(CCOC(=O)CN1C(=O)c2ccccc2C1=O)C1=NS(=O)(=O)c2ccccc21 was read as aSyn UTR act -88.8*.
`COc1ccc(Nc2nc(C)cc(C)n2)cc1Cl` gave aSyn UTR act -114.2*.
Screening CCc1ccc(C(=O)/C=C/c2cnn(C)c2C)s1 returned aSyn UTR act -117.5*.
For FC(F)Sc1ccc(NC(=S)NCc2ccccc2)cc1 the results were aSyn UTR act -70.3*.
Screening O=S(=O)(Cc1noc(-c2ccccc2Cl)n1)c1ccccn1 returned aSyn UTR act -70.4*.
Cc1ccc(C(=O)Nc2cnc3ccccc3c2)cc1 was read as aSyn UTR act 103.5.
CC(C)c1ccc(/C=N/NC(=O)C2CCCC2)cc1 was read as aSyn UTR act -171.1*.
